PubChem BioAssay (EPA / NIEHS)
“And” between values parts separate entries of the source, which are not always exact repeats. Identical values can stand only once. Records with an inconclusive call do not appear. The source holds several records for some structures; these can differ, active in one and inactive in another. The source made the active and inactive calls. The calls were made as follows: active = hit-call score of the fitted dose curve at least 0.9, where 1 is the maximum; inconclusive = response in the unintended direction; inactive = score below 0.9.

Molecular target: Cellular tumor antigen p53 (Homo sapiens) (UniProt P04637)
Sequence (P04637 whole entry, looked up): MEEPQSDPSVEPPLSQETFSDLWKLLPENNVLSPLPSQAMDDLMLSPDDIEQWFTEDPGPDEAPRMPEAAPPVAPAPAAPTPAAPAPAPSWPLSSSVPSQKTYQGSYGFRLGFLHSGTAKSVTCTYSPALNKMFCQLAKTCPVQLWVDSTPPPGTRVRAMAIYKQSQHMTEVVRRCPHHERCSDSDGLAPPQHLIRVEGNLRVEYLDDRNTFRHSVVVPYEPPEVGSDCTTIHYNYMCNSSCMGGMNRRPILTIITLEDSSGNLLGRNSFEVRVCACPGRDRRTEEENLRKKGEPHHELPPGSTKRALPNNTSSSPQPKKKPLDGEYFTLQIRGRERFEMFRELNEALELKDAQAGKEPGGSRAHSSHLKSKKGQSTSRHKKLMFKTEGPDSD
Assay: TOX21_p53_BLA_p3_ratio: Tox21 HCT-116 p53 Agonism Beta-lactamase Assay, Ratio, Phase 3 (AID 2283596)
Summary of the method: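 Cells were seeded at 4000/well, rested 5 h at 37C, then dosed with DMSO compound solutions (217-fold dilution) for 16 h. CCF4-AM substrate was loaded for 2 h at room temperature, and the 460/530 nm emission ratio was fitted for gain of signal versus DMSO.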
For `N#Cc1cccc(C#N)c1`, the outcome was “inactive”.
In the case of `O=C1Nc2ccc(Cl)cc2C(c2ccccc2)=NC1O` (stereo unspecified), the outcome is reported as “inactive”.
With `N#CC(c1ccccc1)c1ccccc1` the outcome was “inactive”.

Test system: not listed separately
Assay: TOX21_p53_BLA_p4_viability: Viability Assessment in the Tox21 HCT-116 p53 Agonism Beta-lactamase Assay, Phase 4 (AID 2283597);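 also: hits lower the luminescence signal meaning cytotoxicity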
Summary of the method: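 4000 HCT116 cells per well; 5 h attachment; compounds from DMSO, 217-fold dilution; 16 h at 37C. Then CCF4-AM, 2 h RT, followed by CellTiter-Glo, 30 min RT, luminescence. Decrease = cytotoxicity.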
For `O=C1C(Cl)=C(Cl)C(=O)C(Cl)=C1Cl`, the AC50 was 73.4 µM (active) and 73.7 µM (active).
With `N#CCCCCC#N` the outcome was “inactive”.
In the case of `COc1cc(OC)c(OC)cc1C=O`, the outcome is reported as “inactive”.
For `CC(C)(c1cc(Cl)c(O)c(Cl)c1)c1cc(Cl)c(O)c(Cl)c1`, the AC50 was 62.3 µM (active) and the outcome was “inactive”.
For `O=C(NCNC(=O)NC1C(=O)NC(=O)N1CO)NC1C(=O)NC(=O)N1CO` (stereo unspecified), the outcome was “inactive”.
For `[N-]=[N+]=CC(=O)OC[C@H](N)C(=O)O`, the outcome was “inactive”.
For `CC(C)CCCCCCCOP(=O)(Oc1ccccc1)Oc1ccccc1`, the outcome was “inactive”.
With `C=CCN(CC=C)C(=O)C(Cl)Cl` the outcome was “inactive”.
In the case of `CC(Cc1ccc(C(C)(C)C)cc1)CN1C[C@@H](C)O[C@@H](C)C1` (stereo partly specified), the outcome is reported as “inactive”.
In the case of `[Cl-].[Cl-].[Cl-].[Yb+3]`, the outcome is reported as “inactive”.
With `O=CNC(N1CCN(C(NC=O)C(Cl)(Cl)Cl)CC1)C(Cl)(Cl)Cl` (stereo unspecified) the outcome was “inactive”.
For `CCC[N+](=O)[O-]`, the outcome was “inactive”.
For `CC(C)(O)C#N`, the outcome was “inactive”.
For `S=c1[nH]c2ccccc2[nH]1`, the outcome was “inactive”.
For `CCCCCc1cc(O)cc(O)c1`, the outcome was “inactive”.
For `c1ccc(Nc2ccc3ccccc3c2)cc1`, the AC50 was 73.9 µM (active) and 83 µM (active).
With `CSc1nc(N=[N+]=[N-])nc(NC(C)C)n1` the outcome was “inactive”.
With `CC=Cc1ccc2c(c1)OCO2` the outcome was “inactive”.
In the case of `Cc1ccc(OP(=O)(Oc2ccc(C)cc2)Oc2ccc(C)cc2)cc1` (tested in a mixture with another compound), the outcome is reported as “inactive”.
In the case of `O=S(=O)(c1ccccc1)c1ccccc1`, the outcome is reported as “inactive”.
With `CC1(C)C(=O)NC(=O)NC1=O` the outcome was “inactive”.
With `N#Cc1cccc(C#N)c1` the outcome was “inactive”.
For `O=C1Nc2ccc(Cl)cc2C(c2ccccc2)=NC1O` (stereo unspecified), the outcome was “inactive”.
With `N#CC(c1ccccc1)c1ccccc1` the outcome was “inactive”.

Molecular target: Cellular tumor antigen p53 (Homo sapiens) (UniProt P04637)
Assay: TOX21_p53_BLA_p5_ratio: Tox21 HCT-116 p53 Agonism Beta-lactamase Assay, Ratio, Phase 5 (AID 2283599)
Summary of the method: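 Beta-lactamase reporter ratio (blue 460 nm over green 530 nm, 405 nm excitation) after 2 h CCF4-AM loading, in HCT-116 cells exposed 16 h at 37 C to compounds pinned at 217-fold dilution. Increases relative to DMSO baseline scored.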
With `O=C1C(Cl)=C(Cl)C(=O)C(Cl)=C1Cl` the AC50 was 15.4 µM (active) and 34.8 µM (active).
With `N#CCCCCC#N` the outcome was “inactive”.
With `CC1CCC(=O)O1` (stereo unspecified) the outcome was “inactive”.
With `COc1cc(OC)c(OC)cc1C=O` the outcome was “inactive”.
With `CC(C)c1ccc(O)cc1` the outcome was “inactive”.
With `CC(C)(c1cc(Cl)c(O)c(Cl)c1)c1cc(Cl)c(O)c(Cl)c1` the outcome was “inactive” and the AC50 was 24.2 µM (active).
For `O=C(NCNC(=O)NC1C(=O)NC(=O)N1CO)NC1C(=O)NC(=O)N1CO` (stereo unspecified), the outcome was “inactive”.
With `COCC(=O)N(c1c(C)cccc1C)N1CCOC1=O` the outcome was “inactive”.
In the case of `CC(C)CCCCCCCOP(=O)(Oc1ccccc1)Oc1ccccc1`, the outcome is reported as “inactive”.
With `CC[N+](=O)[O-]` the outcome was “inactive”.
In the case of `CCOC(=O)N(C)N=O`, the outcome is reported as “inactive”.
With `O=CNC(N1CCN(C(NC=O)C(Cl)(Cl)Cl)CC1)C(Cl)(Cl)Cl` (stereo unspecified) the outcome was “inactive”.
In the case of `CCC[N+](=O)[O-]`, the outcome is reported as “inactive”.
In the case of `CC(C)(O)C#N`, the outcome is reported as “inactive”.
In the case of `CCCCCc1cc(O)cc(O)c1`, the outcome is reported as “inactive”.
For `c1ccc(Nc2ccc3ccccc3c2)cc1`, the outcome was “inactive”.
In the case of `CSc1nc(N=[N+]=[N-])nc(NC(C)C)n1`, the outcome is reported as “inactive”.
In the case of `CC=Cc1ccc2c(c1)OCO2`, the outcome is reported as “inactive”.
For `Cc1ccc(OP(=O)(Oc2ccc(C)cc2)Oc2ccc(C)cc2)cc1` (tested in a mixture with another compound), the outcome was “inactive”.
With `O=S(=O)(c1ccccc1)c1ccccc1` the outcome was “inactive”.
In the case of `CC1(C)C(=O)NC(=O)NC1=O`, the outcome is reported as “inactive”.
With `c1ccc(P(c2ccccc2)c2ccccc2)cc1` the outcome was “inactive”.
With `CCOC(=O)COc1ccc(Cl)cc1Cl` the outcome was “inactive”.
For `N#Cc1cccc(C#N)c1`, the outcome was “inactive”.
For `O=C1Nc2ccc(Cl)cc2C(c2ccccc2)=NC1O` (stereo unspecified), the outcome was “inactive” and the AC50 was 77.3 µM (active).
For `N#CC(c1ccccc1)c1ccccc1`, the outcome was “inactive”.
